Results from ChEMBL document CHEMBL3988442, “University of Dundee, Small-Polar-MMV Screening Library” (2021).
Out of some 48,000 compounds screened, about 13,000 (27%) showed an effect of 50% or more. Some of the results follow.

The molecules below were run on Wolbachia pipientis (assay: Anti-Wolbachia Cell-Based Screen). Settings: 5 µM.
Assay type: functional
Design: scale not given: in the data most compounds retested in dose-response had high values
In the case of CCN(CC)Cc1cc(C(=O)N2CC[C@@]3(O)CCCC[C@H]3C2)c(C)o1, the “Percent Effect” value was -6.043%.
In the case of COc1c(C2CCCN2C(=O)CCNc2ncccn2)c(C)nn1C (stereo not given), the “Percent Effect” value was 119.8%.
With CN1CCCCC1c1nc(Cc2cccc(F)c2)no1 (stereo not given) the “Percent Effect” value was -5.711%.
With COc1ccccc1N1CCN(C(=O)CCn2nnnc2C)CC1(C)C the “Percent Effect” value was 3.802%.
With c1cc(CN2CCCCC2)cc(NCc2cc[nH]n2)c1 the “Percent Effect” value was 0.9619%.
CN1C[C@@H](F)[C@@H](OCc2nc3ccccc3[nH]2)C1 was tested, and the “Percent Effect” value was -2.12%.
With CNC(=O)CN(C)S(=O)(=O)c1c(Br)cc2[nH]c(=O)oc2c1Cl the “Percent Effect” value was -6.435%.
With COc1ccccc1C(O)CNCc1c(C(C)C)nn(C)c1N(C)C (stereo not given) the “Percent Effect” value was 2.712%.
O=C1O[C@@H]2CN(Cc3cc4ccccc4o3)C[C@@H]2N1Cc1ccccn1 was tested, and the “Percent Effect” value was 8.786%.
With Cc1nnc(CN(Cc2ccc3c(c2)OCO3)C2CCC(C)CC2)o1 (stereo not given) the “Percent Effect” value was 119.4%.
In the case of Cc1ccc(C(=O)N2CCCS2(=O)=O)cc1Cl, the “Percent Effect” value was -5.646%.
O=C(Cc1ccc2c(c1)CCC2)N1CCCC1Cn1cccn1 (stereo not given) was tested, and the “Percent Effect” value was 137.3%.
CCS(=O)(=O)c1ccccc1C(=O)NCc1ccnc(N(C)C)c1 was tested, and the “Percent Effect” value was -0.6479%.
For CCn1ccc(NC(=O)CN2C(=O)C(C)(C)c3ccccc32)n1, the “Percent Effect” value was 112.9%.
For NC(=O)c1cncc(Oc2cccc(CN3CCCC3)c2Cl)n1, the “Percent Effect” value was 9.192%.
For Cc1nc(C)n(CC2CN(Cc3nccs3)Cc3nccn3C2)n1.O=C(O)C(F)(F)F (stereo not given), the “Percent Effect” value was -6.636%.
In the case of CC(=O)N1CCC(C(=O)N2CCOC(CC3CCCCC3)C2)CC1 (stereo not given), the “Percent Effect” value was -4.464%.
With Cc1nc(CN2CCCC(NCc3ccsc3)C2)no1 (stereo not given) the “Percent Effect” value was 1.864%.
For CC(C)c1noc(CN(C)C(c2ccc(F)cc2)c2cccnc2)n1 (stereo not given), the “Percent Effect” value was 7.35%.
In the case of CCN(Cc1ccc2c(c1)OCO2)C(=O)c1ccc(=O)n(C)c1, the “Percent Effect” value was -0.5548%.
Cc1cnc(C)c(N2CCCC(CC3CC3)(C(=O)O)C2)n1 (stereo not given) was tested, and the “Percent Effect” value was 0.08182%.
COc1cc2cc(C)c(SCCN3CCCC3)nc2cc1OC.Cl was tested, and the “Percent Effect” value was 167.2%.
CC(C)C(C)n1nccc1NC(=O)Cn1cnc2ccccc21 (stereo not given) was tested, and the “Percent Effect” value was 92.25%.
For CCN(CC1CCCCO1)C(=O)CCNC(=O)c1ccccc1F (stereo not given), the “Percent Effect” value was 0.5335%.
For Cc1cnn(CC2CCCN2C(=O)CCc2c(C)nc(C)[nH]c2=O)c1 (stereo not given), the “Percent Effect” value was 112.3%.
CCc1ncc2c(n1)CN(Cc1nc(-c3ccsc3)no1)CC2 was tested, and the “Percent Effect” value was -2.841%.
Cc1ccc2nc(C)c(C)c(C(=O)N3CCN(c4nccs4)CC3)c2c1 was tested, and the “Percent Effect” value was -13.27%.
With CN(C)S(=O)(=O)N1C[C@H]2CCC[C@@]2(COCC2CCOCC2)C1 the “Percent Effect” value was -9.423%.
CCC(CNS(C)(=O)=O)Oc1ccccc1F (stereo not given) was tested, and the “Percent Effect” value was -7.569%.
CCN1CCc2cc(C(=O)N(C)C)c(NCC3CC3)nc2CC1 was tested, and the “Percent Effect” value was 103.3%.
In the case of COc1cc(-c2nccn2C(C)CCn2cccn2)cc2c1OCO2 (stereo not given), the “Percent Effect” value was -13.68%.
For COc1cc(NC2CCCN(c3ncccc3C#N)C2)cc(OC)c1 (stereo not given), the “Percent Effect” value was 118.7%.
CCN(CC1CCCO1)C(=O)CSCC(=O)Nc1ccc(C)cc1 (stereo not given) was tested, and the “Percent Effect” value was 18.9%.
For Cc1nc(N2CCC(C(O)c3nccn3C)CC2)c2cccnc2n1 (stereo not given), the “Percent Effect” value was -5.3%.
With Cn1cnc2c1C(C(=O)N1CCCC1)N(CC1CC1)CC2.O=C(O)C(F)(F)F (stereo not given) the “Percent Effect” value was 6.577%.
